# About 510 (1.1%) of roughly 47,000 compounds were called active. Only a selection was taken, and actives are over-represented in it overall. Unmarked numbers belong to inactive results. Rule as the data show it: active = inhibition above about 30%; inactive = the rest.
# Molecular target: Ubiquitin carboxyl-terminal hydrolase 10 (Homo sapiens) (UniProt Q14694)
# Assay: inhibitors of human USP10 deubiquitinase (AID 1645856)
# Conditions: purified USP10, Ub-rhodamine fluorescence, 60 min; at 20 µM; active compounds read high
# Chain of Ubiquitin carboxyl-terminal hydrolase 10 (Homo sapiens) (Q14694 whole entry, looked up): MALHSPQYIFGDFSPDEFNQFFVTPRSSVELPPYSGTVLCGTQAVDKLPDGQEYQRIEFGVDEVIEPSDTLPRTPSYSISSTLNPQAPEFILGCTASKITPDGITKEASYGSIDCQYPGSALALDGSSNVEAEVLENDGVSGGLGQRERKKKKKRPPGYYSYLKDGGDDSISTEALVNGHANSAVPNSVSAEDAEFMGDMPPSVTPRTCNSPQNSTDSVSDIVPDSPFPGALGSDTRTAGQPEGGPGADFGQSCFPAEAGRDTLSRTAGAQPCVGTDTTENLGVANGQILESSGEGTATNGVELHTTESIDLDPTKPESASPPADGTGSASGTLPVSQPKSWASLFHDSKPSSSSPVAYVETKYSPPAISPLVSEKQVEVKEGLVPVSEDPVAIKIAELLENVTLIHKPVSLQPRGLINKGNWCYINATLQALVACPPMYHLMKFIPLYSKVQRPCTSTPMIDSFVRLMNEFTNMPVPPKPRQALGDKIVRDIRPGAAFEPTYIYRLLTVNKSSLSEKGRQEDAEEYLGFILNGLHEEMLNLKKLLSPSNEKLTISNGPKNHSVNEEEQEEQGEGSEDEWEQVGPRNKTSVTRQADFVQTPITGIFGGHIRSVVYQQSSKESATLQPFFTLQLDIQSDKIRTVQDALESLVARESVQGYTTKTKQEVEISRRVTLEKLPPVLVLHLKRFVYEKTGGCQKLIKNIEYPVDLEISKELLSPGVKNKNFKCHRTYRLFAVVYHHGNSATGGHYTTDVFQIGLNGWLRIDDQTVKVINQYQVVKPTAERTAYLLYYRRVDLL
row,SMILES,inhibition
1,COc1ccc(OC)c(NC(=O)CN2CCc3ccccc32)c1,0.258%
2,N#Cc1ccccc1Cn1c(=O)n(CCCC(=O)NCc2ccc(F)cc2)c(=O)c2ccccc21,34% (active)
3,COc1ccc2[nH]c3c(N4CCN(C5CCCCC5)CC4)ncnc3c2c1,2.49%
4,Cc1cc(C(=O)N2CCCCC2c2nncn2CC2CC2)nn1C (stereo not given),1.03%
5,CN1CCC2(CN(c3ncccn3)CC23CCN(C(=O)Cc2ccccc2)CC3)C1=O (stereo not given),-1.5%
6,Cc1cc(O)c(=O)cc2c1C[C@H]1CC(C)(C)/C=C/C[C@@]3(C)Oc4cc(=O)c(O)cc(C)c4C[C@@H]3C[C@H](O)[C@]1(C)O2,39.9% (active)
7,O=S(=O)(c1ccc(F)c(Cl)c1)N1CCC(N2CCOCC2)CC1,1.61%
8,N#Cc1ccccc1OCC(=O)Nc1ccc(-c2cn3ccsc3n2)cc1,-4.52%
9,Cc1ccc(Nc2nc(NCC(=O)Nc3cc(C)ccc3C)nc(Nc3ccc(C)cc3)n2)cc1,37% (active)
10,CC(C)C(NS(=O)(=O)c1ccc(Cl)cc1)C(=O)OCC(=O)C12CC3CC(CC(C3)C1)C2 (stereo not given),3.82%
11,Cc1ccc(C2N=C(N3CCCCC3)Nc3nc(C)cc(=O)n32)cc1 (stereo not given),-10.2%
12,O=S(=O)(Nc1cccc(O)c1)c1ccc2oc3ccc(S(=O)(=O)Nc4cccc(O)c4)cc3c2c1,54.6% (active)
13,CO[C@@H](/C(C)=C/C=C/C(C)=C/c1coc(C)n1)[C@@H](C)[C@@H]1C[C@H](O)[C@@]2(C)O[C@@H]2/C=C/[C@@H](C)[C@H](O)C[C@H](CC(=O)O)C/C=C/C(=O)O1,-8.33%
14,COc1ccc(NS(=O)(=O)c2cc(NC(=O)/C=C/c3cccc(OC)c3)ccc2OC)cc1,0.326%
15,O=C(Cn1cccc(-c2nc(-c3ccccc3)no2)c1=O)Nc1ccccc1F,-5.7%
16,Cc1ccc(S(=O)(=O)N2CCCC(c3nc(-c4ccc(=O)[nH]c4)no3)C2)cc1 (stereo not given),0.0273%
17,COc1ccc(CC(=O)N2CCC3(C2)C(=O)N(C)c2ccccc23)cc1 (stereo not given),-4.15%
18,Cc1cc2nc(N3CCOCC3)n(CC(=O)Nc3ccccc3F)c(=O)c2n1C,-1.21%
19,CC(C)Cc1cc(-c2nn3c(-c4ccccc4Cl)nnc3s2)n[nH]1,13.8%
20,COc1cccc(CNC(=O)c2nnn(CC(=O)Nc3cc(C)ccc3C)c2N)c1,29.8%
21,Cc1c(C2CCN(C(=O)NCc3ccccc3)CC2)noc1N,-2.52%
22,O=S1(=O)C=C(CSCCO)c2cc(Cl)ccc21,-1.29%

row,SMILES,inhibition
1,Nc1ccc(C(=O)OCC(=O)NC2CCCc3ccccc32)cc1[N+](=O)[O-] (stereo not given),31.8% (active)
2,O=C(NCC1CCCO1)c1[nH]c2ccccc2c1Sc1ccc(Cl)cc1 (stereo not given),0.402%
3,Cc1c(S(=O)(=O)Nc2ccc(F)cc2)cc(C(=O)N2CCCCC2)n1C,1.47%
4,Cc1cccc(C(=O)NCc2nnc3ccccn23)c1,5.59%
5,NC(=O)CCC(=O)N[C@H]1C[C@H]2CN(Cc3ccccc3)c3ccccc3CN2C1,-7.81%
6,COc1ccc(-c2noc(-c3ccc(N(C)Cc4ccco4)nn3)n2)cc1,0.989%
7,CCOc1cccc(C2CC(=O)Nc3c2c(C)nn3-c2nncc(-c3ccc(F)cc3)n2)c1 (stereo not given),4.17%
8,CN(c1ccc(F)cc1)c1ccc2ccc(C(=O)N3CCCC(O)C3)cn12 (stereo not given),-11.2%
9,CNc1ccc(-c2noc([C@@H]3CCCN3C3CCN(C)CC3)n2)cn1,-0.38%
10,CCC(C(=O)NC1CCCC1)N(C(=O)Cn1nnc(-c2ccc(C)cc2)n1)c1cccc(O)c1 (stereo not given),1.22%
11,Cc1nn(CCC(=O)Nc2ccc(C#N)cc2)c(C)c1S(=O)(=O)N1CCOCC1,7.2%
12,Cn1c(=O)n(C2CCN(C(=O)Cc3ccccc3)C2)c2ncncc21 (stereo not given),0.307%
13,Cc1ccc2[nH]c(=O)c(CN(CC3COCCO3)C(=O)Nc3ccccc3C)cc2c1 (stereo not given),-0.00505%
14,O=C(c1ccc(N2CCCCC2)nn1)N(Cc1ccccc1)c1ccccn1,-1.8%
15,Cc1ccc(CC(=O)N2CCN(C(=O)c3cc(-c4ccccn4)n[nH]3)CC2)cc1,-1.22%
16,Cc1cc(F)ccc1NC(=O)c1cc(C2CC2)n2nccc2n1,-3.56%
17,CC(NC(=O)c1nc2n(n1)-c1ccccc1S(=O)(=O)N2)c1cc2ccccc2o1 (stereo not given),36.5% (active)
18,CC(C)c1ccc(NC(=O)C[n+]2cc(-c3ccc(F)cc3)n3c2CCC3)cc1,0.686%
19,C/C=C(\Cl)C1=CC(=O)[C@]23C[C@H]2[C@@]2(C)CO[C@@]1(O)[C@@]3(O)O2,-13.4%
20,Cc1ccc(CC(=O)N2CCCC(c3ccncn3)C2)s1 (stereo not given),-2.71%
21,COc1ccc(C2CC(=O)c3cnc(NCC4CCCO4)nc3C2)cc1 (stereo not given),-0.196%
22,Cn1c2c(c(=O)n(C)c1=O)[C@@H]1c3c(ccc4ccccc34)OC[C@@H]1CO2,-4.17%

row,SMILES,inhibition
1,COc1ccccc1CN1CCC2(CC1)NC(=O)C(CC(C)C)NC2=O (stereo not given),0.757%
2,COCCCn1c(C(=O)NCC(=O)OC(C)C)cc2c(=O)n3cccc(C)c3nc21,3.16%
3,O=C(c1ccccn1)N1CCC(c2nc3ccccc3cc2C(=O)N2CCCC2)CC1,-0.709%
4,CCc1cc(C2CCCN2C(=O)NCc2ccc(F)cc2)on1 (stereo not given),0.108%
5,O=C(CCCn1c(=O)c2ccccc2n(Cc2ccccc2F)c1=O)NC1CCCC1,8.78%
6,CN1c2ccccc2O[C@@H]2CC[C@@H](NC(=O)Cn3cccn3)[C@@H](O)[C@@H]21,0.781%
7,Cc1ccc(CN2C(=O)C(CC(=O)Nc3ccccc3F)n3c2nc2ccccc23)cc1 (stereo not given),6.51%
8,CCn1c(=O)c(C(=O)N2CCN(c3cccc(C)c3)CC2)nc2cccnc21,-3.06%
9,Cc1ccc(CNC(=O)CCCn2c(=O)c3sccc3n(CC(=O)OCc3ccccc3)c2=O)cc1,53.7% (active)
10,Cc1ccc(NC(=O)CCOc2ccccc2)cc1S(=O)(=O)Nc1ccccc1Cl,30.4% (active)
11,CN(C)c1nccnc1C1CN(C(=O)c2cc(C(C)(C)C)[nH]n2)CCO1 (stereo not given),4.78%
12,Cc1cccc(NS(=O)(=O)c2ccc3nnc(C)n3c2)c1,-2.24%
13,CC(CN1CCOCC1)OC(=O)c1ccc(C(C)(C)C)cc1 (stereo not given),0.0972%
14,CC(C)N1CCN(S(=O)(=O)c2cc(-c3nnc(C4CC4)o3)co2)CC1,-5.2%
15,O=C(COC(=O)c1ccc(F)cc1)NC1CCCc2ccccc21 (stereo not given),-2.88%
16,Cc1c(-c2nnc(-c3ccccn3)o2)nnn1-c1ccccc1Cl,1.56%
17,COc1ccc(CNC2C3=C(CCCC3)C(=O)N2CCc2ccc(Cl)cc2)cc1 (stereo not given),-0.147%
18,CCc1noc(-c2ccnc(-n3ncc(C(=O)N4CCC(C)CC4)c3C)c2)n1,-0.304%
19,COc1cc(-c2nc(CC(=O)NCCc3c[nH]c4ccc(F)cc34)cs2)cc(OC)c1OC,-1.95%
20,COc1ccc(CCNC(=O)CCCn2c(=O)c3ccccc3n(CC(=O)OCc3ccccc3)c2=O)cc1OC,12.7%
21,O=C(NCc1ccc2c(c1)OCO2)c1cn(-c2cccc(Cl)c2)nn1,28.3%
22,COc1ccc(-c2cc(C(=O)NCCCN3CCCC3=O)c3ccccc3n2)cc1OC,-3.65%

row,SMILES,inhibition
1,CC1CCN(C(=O)C2CCN(C(=O)c3ccc4c(c3)nnn4C3CCCC3)CC2)CC1,-0.291%
2,CCc1nnc(-c2cc(S(=O)(=O)Nc3ccccc3F)c[nH]2)o1,-2.11%
3,Cc1ccc(C(=O)Nc2nc3c(s2)CCC3C(=O)NCc2ccncc2)cc1 (stereo not given),-7.71%
4,COc1ccc(C(=O)Cn2nc(C)cc2C)cc1,-2.02%
5,CCOC(=O)C1CCN(C(c2cccnc2)c2c(NC(C)=O)sc3c2CCCC3)CC1 (stereo not given),-3.05%
6,Cc1cccc(-n2c3c(c(=O)[nH]c2=O)CN(Cc2ccco2)CN3)c1C,-1.97%
7,CC(OC(=O)c1cn(-c2ccccc2)nc1-c1cccnc1)C(=O)Nc1cccc(S(=O)(=O)N(C)C)c1 (stereo not given),-8.1%
8,Cc1ccccc1CNC(=O)Cn1c(=O)ccn(Cc2ccc(F)cc2)c1=O,0.832%
9,COc1cc(Cl)c(NC(=O)c2cc(-c3ccccn3)n[nH]2)c(OC)c1,38% (active)
10,Cc1cc(Cl)cc(C)c1OCC(=O)NC1CCCc2ccccc21 (stereo not given),-1.09%
11,C=C1CCC2[C@](C)(CCC[C@]2(C)C(=O)OC)[C@H]1CCc1ccoc1CNCC(=O)O (stereo not given in full),3.42%
12,CC(=O)Nc1sc2c(c1C(c1cccc(F)c1)N1CCN(CCO)CC1)CCCC2 (stereo not given),-5.42%
13,CC1=C(C(=O)OCCOc2ccccc2)C(c2ccccc2OC(C)C)NC(=O)N1 (stereo not given),5.16%
14,O=C(Nc1ccc(Cl)cc1F)c1cc(-c2ccccn2)n[nH]1,10.2%
15,Cc1noc(C)c1C1CCCN1C(=O)c1c(F)cccc1F (stereo not given),2.21%
16,Cc1nccc(N2CCCC2c2cnc(-c3ncc[nH]3)cn2)n1 (stereo not given),-5.73%
17,COc1ccccc1C(=O)Nc1cccc(Oc2ccccc2)c1,11.9%
18,O=C(COc1ccc2ccccc2c1)NCc1nnnn1-c1ccc(Cl)cc1,6.45%
19,COc1cccc(CNC(=O)c2ccc3c(=O)nc4c(-c5ccccc5)n[nH]n4c3c2)c1,17.4%

# From PubChem BioAssay AID1645856 (Buhrlage Lab, Dana-Farber Cancer Institute and Novartis …, 2021)
